# PubChem BioAssay AID686978 (National Center for Advancing Translational Sciences (NCATS), 2013)
# Several values for one entry are separate records, joined by “and”; a condition that tells them apart may be missing. Equal entries are not always repeated. Screen size: about 420,000 compounds; about 64,000 (15%) were called active. Not shown: some 27% with an inconclusive outcome. Not all results are given here. Values without a mark were called inactive. Calls follow the shape of the dose curve; as a rule, active = well fitted inhibition curve with a large enough effect; inconclusive = small, poorly fitted or top-dose-only effect; inactive = flat fitted curve, though single readings scatter.
# Test: qHTS for Inhibitors of human tyrosyl-DNA phosphodiesterase 1 (TDP1): qHTS in cells in absence of CPT; also: nearly all actives have a fitted effect of over 55% in size
# Conditions: DT40 Tdp1-/- hTDP1 cells, no CPT, ATP luminescence, 48 h; activity change, negative = growth inhibition: at 46.2 µM (top of the series)
# In short: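 DT40 Tdp1-/-;hTDP1 cells, no CPT (DMSO vehicle only), 400 cells/well; compounds pin-transferred; ≥48 hr, 37 °C; CellTiter-Glo 30 min RT dark, luminescence read.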
# % is scaled to controls: 0 for no effect and ±100 for the full control effect; potency is read from the fitted curve at half-maximal effect.
SMILES,Potency,"activity change, negative = growth inhibition [%]"
CCCC(=O)N1c2ccccc2NC2=C(C(=O)CCC2)C1c1ccc(F)cc1 (stereo not given),–,-8.27
CC(C)Oc1ccc(CNC(=O)C2CCN(c3nc4ccccc4n(C)c3=O)CC2)cc1,–,-15.9
COCCN1CCn2c(nc3cc(NS(C)(=O)=O)ccc32)C1,–,2.37
CCCc1nc2sc3c(c2c(=O)n1NC(=O)CCCl)CCCC3,29.1 µM (active),–
CN(C)S(=O)(=O)c1cccc(NC(=O)COC(=O)c2cc(=O)[nH]c(=O)[nH]2)c1,–,-3.13
Nc1ccc(C(=O)Nc2ccccc2N)cc1,2.37 µM (active) and 3.26 µM (active),–
COC(=O)c1cc(NC(=O)CC2C(=O)NCCN2C(=O)c2ccc(F)cc2)cc(C(=O)OC)c1 (stereo not given),–,0.411
Cc1cc([N+](=O)[O-])c(N2CCC[C@@H]2C(=O)O)c([N+](=O)[O-])c1,–,-16.3
C=CCN1C(=O)C(Cc2cccc(Cl)c2)S/C1=N/N=C/c1ccco1 (stereo not given),–,-27.6
Cc1cccc[n+]1CC(=O)c1ccccc1,–,0.748
CC(=O)Nc1ccc(S(=O)(=O)N2CCC(C(=O)NC3CC3)CC2)cc1,–,15.7
CCSC1=NCCN1C(=O)c1ccc(S(=O)(=O)N(CC)CC)cc1,–,1.3
COc1cc(OC)cc(-c2nc3ccccc3c(=O)n2NC(=O)c2cccnc2Cl)c1,inactive,–
CC(C)(O)C#Cc1ccc(C(=O)N2CCC(C(N)=O)(N3CCCCC3)CC2)cc1,–,-1.61
O=C(CN1CCN(C(=O)c2ccco2)CC1)Nc1ccc2c(c1)OCO2,–,4.43
CCNc1nc(N)nc(Oc2ccc(OCC)nn2)n1,–,-5.62
Cc1cccc(N2CCN(C(=O)c3cccc(S(=O)(=O)N4CCc5ccccc5C4)c3)CC2C)c1 (stereo not given),7.31 µM (active),–
COc1ccc(CNC(=O)C(C)NCc2ccccc2Cl)cc1 (stereo not given),–,-7.52
Cc1cc(-c2ccc(C)c(S(=O)(=O)NCCCN(Cc3ccccc3)C(C)C)c2)on1,13 µM (active),–
Cn1c(=O)oc2cc(S(=O)(=O)NCCC(=O)NCc3ccccc3Cl)ccc21,–,4.72
CCc1ccc(NC(=O)C(C)OC(=O)/C=C/c2cccc([N+](=O)[O-])c2)cc1 (stereo not given),–,7.8
CC1OC(OCC2OC(Oc3c(-c4ccc(O)c(O)c4)oc4cc(O)cc(O)c4c3=O)C(O)C(O)C2O)[C@@H](O)C(O)C1O (stereo not given in full),–,14.4
Cc1cccc(NC(=O)Nc2cccc(Oc3c(F)c(F)c(F)c(F)c3F)c2)c1,18.4 µM (active),–
Cc1ccc(OCC(=O)Nn2cnc3ccccc32)cc1,–,-10.1
Cn1cccc1C(=O)OCC(=O)NCCc1ccccc1,–,20.3
N#CCCN(CCC#N)c1nnc(-c2ccccc2)s1,–,-4.74
Cc1nc(SCC(=O)NC2CCCC2)[nH]c(=O)c1C,–,-0.993
COCCN(CC(=O)Nc1ccccc1C)S(=O)(=O)c1ccc(S(=O)(=O)N2CCCC2)cc1,–,-15.9

SMILES,Potency,"activity change, negative = growth inhibition [%]"
Cc1cccc(NC(=O)c2nnn(-c3cccc(C(F)(F)F)c3)c2N)c1,–,-4.86
O=[N+]([O-])/C(N=Nc1ccccc1)=N\Nc1ccccc1,–,4.72
COc1ccc(CC(=O)NCc2nnc(SCC(=O)Nc3nccs3)n2C)cc1,–,14.7
COc1ccc(OC)c(-n2c(-c3ccn[nH]3)n[nH]c2=S)c1,–,-17.3
Cn1c2c(c(=O)n(C)c1=O)C1c3ccccc3OCC1C(C)(C)O2 (stereo not given),–,-20.6
CC(C)(C)OC(=O)N/N=C/c1cn(-c2ccccc2)nc1-c1cccnc1,–,-26.1
COc1cccc(/C=N\NC(=O)C2=NNC(=O)C2C)c1O (stereo not given),23.1 µM (active),–
CCOc1ccc(OCC)c(NS(=O)(=O)c2ccc3[nH]c(=O)ccc3c2)c1,–,1.43
Cc1ccc(C)c(NC(=O)CCC(=O)NNC(=O)c2cccs2)c1,–,-1.86
Cc1ccc(NC(=O)C(C)Sc2nnc(C3CC3)n2C2CC2)cc1S(=O)(=O)N1CCOCC1 (stereo not given),–,15
CCCN1CCN(CCCNC(=O)Cn2nc(CC)n3c(cc4occc43)c2=O)CC1,–,-3.26
CCNC(=S)Nc1cccc(Cl)c1C,–,-27.6
COc1ccc(NS(=O)(=O)c2ccc(N3CCN(CCO)CC3)c([N+](=O)[O-])c2)cc1,3.66 µM (active),–
COc1cc(N2C(=O)c3ccccc3C2=O)c(Cl)cc1C(=O)OCC(=O)N1CCOCC1,–,4.59
O=C(C1CCCO1)N(Cc1ccccc1)c1ccccc1 (stereo not given),inactive,–
Cc1nc2ccccc2c(C)c1C(=O)c1ccc(F)cc1,–,-6.13
CS(=O)(=O)Nc1ccccc1N=C(c1ccccc1)c1ccccc1,–,-23.1
COc1cc(OC)c(NS(=O)(=O)c2cn(C)cn2)cc1Cl,–,8.31
CC1CN(C(=S)Nc2ccc(S(N)(=O)=O)cc2)CC(C)O1 (stereo not given),–,11
O=C1CCC(=O)N1c1ccc(NCCc2ccccc2F)c([N+](=O)[O-])c1,–,-18
CCCC/S(C)=N/S(=O)(=O)c1ccc(C)cc1 (stereo not given),–,-0.693
Cc1ccccc1-c1nc2cc(NC(=O)c3cccc(OCCC(C)C)c3)ccc2o1,5.17 µM (active),–
COc1ccc(C(=O)NCC(c2ccc(N(C)C)cc2)N2CCc3ccccc32)c(OC)c1 (stereo not given),20.6 µM (active),–
Cc1ccc(NC(=O)CSCC(=O)N2CCOCC2)cc1,–,-23.6
Cc1ccc(S(=O)(=O)N2CCN(S(=O)(=O)N3CCOCC3)CC2)cc1,–,-13.9
COc1ccc(CN(C)CCn2cc(C(=O)N3CCSCC3)nn2)cc1C,–,-6.65
COc1cc(OC)cc(C(=O)Nc2cc3nn(-c4ccccc4)nc3cc2Cl)c1,16.4 µM (active),–
